In the supplement of paper PMC9334596:
Values joined by “and” are separate entries in the source; they are usually repeats but may differ in a detail not shown here. Identical values can stand only once. The full ranking holds about 5,300 compounds; the median of “PER2::LUC luminescence relative to vehicle control” is about 0.96, and the highest 2% start at about 1.3. Shown is part of a subset that was picked to be rich in the highest values.

Tested on: mPer2Luc MEF
Assay: PER2::LUC luminescence relative to vehicle control (fold of vehicle); higher = higher PER2::LUC reporter signal
Conditions: 10 µM
Method in brief: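 Compounds from commercial libraries were added at 10 μM to 384-well plates seeded 48 h earlier with ~3000 mPer2Luc mouse embryonic fibroblasts per well. The cells were kept in DMEM with 10% FBS at 37 °C and 5% CO2. Luminescence was read with ONE-Glo 24 h and 30 h after treatment, then an alamarBlue viability assay was run. Values are PER2::LUC luminescence relative to vehicle control, as fold change.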

| SMILES | PER2::LUC luminescence (time after treatment 24 h) | PER2::LUC luminescence (time after treatment 30 h) |
| --- | --- | --- |
| N#Cc1ccc(C(c2ccc(C#N)cc2)n2cncn2)cc1 | 0.794 | 1.11 |
| O=C(OCc1ccccc1)c1ccccc1 | 1.05 | 1.03 |
| Cc1ccc(O)cc1Nc1ccnc(Nc2cccc(C(N)=O)c2)n1 | 1.05 | 1.02 |
| COCCCOc1ccnc(C[S+]([O-])c2nc3ccccc3[nH]2)c1C (configuration not stated) | 1.15 and 1.39 and 1.44 | 1.12 and 1.68 and 1.47 |
| CC[C@H]1OC(=O)C[C@@H](O)[C@H](C)[C@@H](O[C@@H]2O[C@H](C)[C@@H](O)[C@H](N(C)C)[C@H]2O)[C@@H](CCN2CCCCC2)C[C@@H](C)C(=O)/C=C/C(C)=C/[C@@H]1CN1CCCCC1 | 0.885 | 0.882 |
| O=C(c1ccc(OCCN2CCCCC2)cc1)c1c(-c2ccc(O)cc2)sc2cc(O)ccc12 | 0.35 | 0.69 |
| C#CCCC(=O)O | 1.07 | 0.985 |
| O=C1Nc2nc(-c3c(O)cccc3OCC3CC3)cc([C@@H]3CCCNC3)c2CO1 | 0.574 | 0.66 |
| NC(=O)c1cccc(N)c1 | 1.1 | 1.01 |
| CC(C(=O)O)c1ccc(N2Cc3ccccc3C2=O)cc1 (configuration not stated) | 1.02 | 1.34 |
| CCCCOC(=O)OCCCC | 1 | 1.02 |
| C#CCN(C)CCCOc1ccc(Cl)cc1Cl | 1.23 | 1.37 |
| CCCC(=O)OCc1ccc(OC(=O)/C=C(C)/C=C/C=C(C)/C=C/C2=C(C)CCCC2(C)C)cc1 | 1.02 | 1.16 |
| COC(=O)C1=C(C)NC(C)=C(C(=O)OCCN(C)Cc2ccccc2)C1c1cccc([N+](=O)[O-])c1 (configuration not stated) | 1.07 | 0.867 |
| O=c1cc(-c2ccccc2F)[nH]c2cc3c(cc12)OCO3 | 0.9 | 0.871 |
| COc1ccc2c(=O)c(OC)c(-c3ccccc3)oc2c1 | 0.767 | 0.809 |
| CCCCNc1cc(C(=O)O)cc(S(N)(=O)=O)c1Oc1ccccc1 | 1.21 | 1.86 |
| COc1ccc(-c2cc(=O)c3c(O)cc(O)cc3o2)cc1 | 1.41 | 1.56 |
| COc1ccnc(C[S+]([O-])c2nc3cc(-n4cccc4)ccc3[nH]2)c1C (configuration not stated) | 1.07 | 1.05 |
| COc1ccc2cc([C@@H](C)C(=O)O)ccc2c1 | 1 | 1.05 |
| COc1ccc(C2=N[C@@H](c3ccc(Cl)cc3)[C@@H](c3ccc(Cl)cc3)N2C(=O)N2CCNC(=O)C2)c(OC(C)C)c1 (racemic) | 0.971 | 0.948 |
| COc1ccc2c(c1)OC/C(=C\c1ccc(OC)c(O)c1)C2=O | 0.879 | 0.794 |

| SMILES | PER2::LUC luminescence (time after treatment 24 h) | PER2::LUC luminescence (time after treatment 30 h) |
| --- | --- | --- |
| COc1cccc(-c2cc(=O)c3ccccc3o2)c1N | 0.951 | 0.985 |
| OCc1cc2c(cn1)[nH]c1ccccc12 | 0.851 | 0.873 |
| CS(=O)(=O)c1cc(F)cc2c3c(n(Cc4ccc(Cl)cc4)c12)[C@@H](CC(=O)O)CC3 | 1.13 | 1.09 |
| OC[C@H]1O[C@@H](Oc2ccc(O)cc2)[C@H](O)[C@@H](O)[C@@H]1O | 1.02 | 0.876 |
| CCN1CCC[C@H]1CNC(=O)c1c(O)c(Cl)cc(Cl)c1OC | 1.14 and 1.02 | 0.977 and 0.877 |
| C=CCCCCCCCCCCCC(O)CC(O)CO (configuration not stated) | 0.967 | 0.789 |
| O=C1Cc2c([nH]c3ccc(Br)cc23)-c2ccccc2N1 | 1.15 | 1.88 |
| O=C(c1ccc2c(c1)OCO2)N1CCCCC1 | 1 | 0.843 |
| O=C1c2ccccc2C(=O)c2oc(-c3ccccc3)nc21 | 1.15 | 0.538 |
| COc1cccc2oc(-c3ccccc3)cc(=O)c12 | 1.41 | 1.43 |
| CCCCCCCCCCCCCCCCCC(=O)OC(CC(=O)O)C[N+](C)(C)C (racemic) | 0.909 | 0.786 |
| COc1ccc(-c2cc(=O)c3c(O)cc(OC)cc3o2)cc1 | 1.29 | 1.46 |
| O=C(NCC1(c2nc(-c3ccccc3)cs2)CCOCC1)c1cccc(-c2noc(C(F)(F)F)n2)c1 | 0.923 | 0.884 |
| O=C([O-])CN1CCN(CC(=O)[O-])CCN([C@H](CO)[C@H](O)CO)CCN(CC(=O)[O-])CC1.[Gd+3] (racemic) | 1.03 | 1.04 |
| O=C(O)/C=C/c1ccc(O)c(O)c1/C(=C\c1ccc(O)c(O)c1)C(=O)O | 1.15 | 1.02 |
| CC(C)CCNC(=O)c1ccc2c(c1)nc(Nc1n[nH]c3ccc(-c4ccccc4OC(F)(F)F)cc13)n2C1CCC(O)CC1 (configuration not stated) | 0.526 | 0.553 |
| C[C@H](NC(=O)CNC(=O)[C@@H](NC(=O)[C@H](Cc1ccccc1)NC(=O)CNC(=O)CNC(=O)[C@@H](N)Cc1ccccc1)[C@@H](C)O)C(=O)N[C@@H](CCCN=C(N)N)C(=O)N[C@@H](CCCCN)C(=O)N[C@@H](CO)C(=O)N[C@@H](C)C(=O)N[C@@H](CCCN=C(N)N)C(=O)N[C@@H](CCCCN)C(N)=O | 1.02 | 0.922 |
| FC(F)(F)c1ccccc1-n1ccnc1 | 0.975 | 0.907 |
| CCOc1cccc(C(=O)c2ccc(O)c(O)c2O)c1 | 1.23 | 1.37 |
| CC(=Cc1ccc(C(=O)O)cc1)c1ccc2c(c1)C(C)(C)CCC2(C)C | 1.66 | 1.52 |
| C[C@H](CCC(=O)NCCC[N+](C)(C)CCCS(=O)(=O)[O-])[C@H]1CC[C@H]2[C@@H]3[C@H](O)C[C@@H]4C[C@H](O)CC[C@]4(C)[C@H]3C[C@H](O)[C@]12C | 1.06 | 0.883 |
| COc1cc(O)c(C(=O)/C=C/c2ccc(O)c(OC)c2)c(OC)c1 | 0.871 | 0.855 |

| SMILES | PER2::LUC luminescence (time after treatment 24 h) | PER2::LUC luminescence (time after treatment 30 h) |
| --- | --- | --- |
| O=C(O)CC1CCC(c2ccc(-c3ccc4nc(C(=O)NCc5ccc(OC(F)(F)F)cc5)cn4c3)cc2)CC1 (configuration not stated) | 1 | 1.1 |
| CC(C)=CCc1c(O)ccc(C(=O)/C=C/c2ccc(O)cc2)c1O | 0.904 | 0.903 |
| CSC[C@H]1O[C@@H](n2cnc3c(N)ncnc32)[C@H](O)[C@@H]1O | 0.938 | 0.773 |
| CO/N=C(\C(=O)N[C@@H]1C(=O)N2C(C(=O)[O-])=C(C[n+]3ccc(N)n3CCO)CS[C@H]12)c1csc(N)n1 | 1.12 | 1.1 |
| CN1C(=O)C[C@H](C(=O)O)[C@H]1c1cccnc1 | 1.08 | 1.07 |
| C/C(=C\C(=O)Nc1ccccc1C(=O)O)c1ccc2ccccc2c1 | 1.53 | 1.46 |
| Cc1c2c(c(O)c3c(O)cccc13)C(=O)O[C@@H]2[C@@H]1[C@H](O)C(=O)C(C(N)=O)=C(O)[C@H]1N(C)C [Alpha-APO-OXYTETRACYCLINE] | 0.979 | 0.958 |
| COc1ccc(-c2ccc3cc(C(=O)O)ccc3c2)cc1C12CC3CC(CC(C3)C1)C2 | 1.49 | 1.86 |
| O=c1ccn([C@@H]2O[C@H](CO)[C@@H](O)[C@H]2O)c(=O)[nH]1 | 0.979 | 1.03 |
| NC(=O)c1ccccc1Nc1ccnc(Nc2cccc(O)c2)n1 | 0.392 | 0.446 |
| O=c1c(O)c(-c2ccc(O)c(O)c2)oc2cc(O)cc(O)c12 | 0.939 and 0.842 | 0.934 and 1 |
| O=c1ccc2cc(O)c(O)cc2o1 | 0.867 | 0.732 |
| CC1(C)S[C@@H]2[C@H](NC(=O)C(C(=O)O)c3ccccc3)C(=O)N2[C@H]1C(=O)O (some centres not stated) | 1.05 | 1.03 |
| CC(=O)OCC(=O)[C@@]12OC3(CCCC3)O[C@@H]1C[C@H]1[C@@H]3CCC4=CC(=O)C=C[C@]4(C)[C@@]3(F)[C@@H](O)C[C@@]12C | 0.828 | 1.13 |
| CC(=O)OC1CCC2(C)C(=CCC3C2CCC2(C)C(C(C)CCCC(C)C)CCC32)C1 (configuration not stated) | 1.04 | 0.938 |
| O=C1Nc2cc(Br)ccc2/C1=C1/Nc2ccccc2/C1=N\O | 0.773 | 1.09 |
| O=S(=O)(O)c1cc(N=C=S)ccc1/C=C/c1ccc(N=C=S)cc1S(=O)(=O)O | 0.832 | 0.684 |
| O=Nc1c(-c2c(O)[nH]c3ccccc23)[nH]c2ccccc12 | 1.72 | 2.02 |
| COc1cc(/C=C/C(=O)O)cc(OC)c1OC | 0.994 | 0.955 |
| Cc1occc1C(=O)n1ccnc1 | 0.986 | 0.971 |
| O=c1c(O)c(-c2ccccc2)oc2cc(O)ccc12 | 1.13 | 1.18 |
| NC(=O)c1cccc(NC(=O)/C=C/c2c[nH]c3ccccc23)c1 | 1.08 | 1.06 |

| SMILES | PER2::LUC luminescence (time after treatment 24 h) | PER2::LUC luminescence (time after treatment 30 h) |
| --- | --- | --- |
| O=c1cc(-c2ccccc2)oc2ccc(O)cc12 | 1.47 | 1.89 |
| CC1(C)CC2C1CC[C@]1(CBr)CCC3C(CC(=O)O)C(=O)O[C@@]32C1 (some centres not stated) | 1.04 | 0.929 |
| O=C(Nc1cccc(C(F)(F)F)c1)Nc1cc(Cl)ccc1C(=O)O | 1.07 | 1 |
| CCC[C@@H]1C[C@@H](C(=O)N[C@@H]([C@H]2O[C@H](SC)[C@H](O)[C@@H](O)[C@H]2O)[C@@H](C)O)N(C)C1 | 0.932 and 0.965 | 0.909 and 0.803 |
| CCCCOc1ccc(C(=O)Nc2ccc(F)cc2F)cc1 | 1.29 | 1.34 |
| O=C(O)c1ccc(S(=O)(=O)N(Cl)Cl)cc1 | 0.921 | 1.67 |
| CC(C)C[C@H](NC(=O)OCc1ccccc1)C(=O)N[C@@H](CC(C)C)C(=O)NCC(=O)CNC(=O)[C@H](CC(C)C)NC(=O)[C@H](CC(C)C)NC(=O)OCc1ccccc1 | 1.01 | 0.909 |
| O=Nc1c(-c2c(O)[nH]c3cc(Br)ccc23)[nH]c2ccccc12 | 0.663 | 0.788 |
| CSc1ccccc1NC(C)=O | 0.972 | 0.93 |
| CC(C)(C)c1ccc(/C=C/C(=O)Nc2ccc3c(c2)OCCO3)cc1 | 0.942 | 1.11 |
| COc1cc(N(C)CCN(C)C)c(N)cc1Nc1nccc(-c2cn(C)c3ccccc23)n1 | 0.57 | 0.54 |
| Cc1o[nH]c(=O)c1CCC(N)C(=O)O (configuration not stated) | 0.959 | 0.829 |
| O=C1NC(=O)/C(=C\c2ccc3nccnc3c2)S1 | 1.2 | 1.23 |
| O=c1cc(-c2ccc(O)c(O)c2)oc2cc(O)cc(O)c12 | 1.01 | 1.1 |
| COc1ccc(S(=O)(=O)Nc2ccccc2CN(C)C/C=C/c2ccc(Cl)cc2)cc1 | 1.02 and 0.909 | 0.939 and 0.913 |
| COc1cc(OC)cc(C(=O)Nc2ccc(Cl)c(-c3nc4ccc(N(C)C)cc4[nH]3)c2)c1 | 0.977 | 1.35 |
| CC[C@H]1CN(c2nc(N)c(C(N)=O)nc2Cl)CCN1C1CCN(Cc2ccc(Cl)cc2)CC1 | 0.96 | 1.01 |
| C[C@H](NCc1ccc(OCc2cccc(F)c2)cc1)C(N)=O | 1.22 and 1.67 | 1.5 and 1.51 |
| O=c1oc2ccc(O)cc2c2c1NCCC2 | 0.764 | 1.05 |
| O=C(O)CC1CC(c2ccccc2)=NO1 (configuration not stated) | 0.994 and 1.06 | 0.948 and 1.15 |
